{"source": "PubChem BioAssay AID1850", "about": "(Southern Research Specialized Biocontainment Screening …, 2009)", "note": "Hit rate of the full screen: of about 310,000 compounds, about 1,000 (0.32%) were called active. How the calls were made is not given here. A selection follows. Entries with a potency or affinity are not part of this list. Where a SMILES comes first, the peptide text is derived from it. The star is where a group is joined. Boc = CC(C)(C)OC(=O)*"}
{"assay": "PhoP regulon inhibitors, Salmonella typhi PhoP promoter GFP reporter, confirmatory (AID 1850);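 further: 0% = induced wells with vehicle and 100% = uninduced wells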", "settings": "fluorescence, 4 h, at 50 µM, hits give high values"}
{"molecule": "Cc1ccc(CNC(=O)CSc2ncc(C(=O)Nc3ccccc3)c(=O)n2C)cc1", "inhibition": "6.4% (inactive)"}
{"molecule": "CC(C)CC(NC(=O)OC(C)(C)C)C(=O)NC(C(=O)N1CCCC1C(N)=O)C(C)C", "note": "(stereo not drawn) (Boc-Leu-Val-Pro-NH2; configuration not given here)", "inhibition": "-15.4% (inactive)"}
{"molecule": "CC(C)(C)OC(=O)N1CCC[C@@H]1CO", "inhibition": "-5.17% (inactive)"}
{"molecule": "O=c1[nH]c(=O)n(CCC2=CCCCC2)c(O)c1C=NC1CCN(Cc2ccccc2)CC1", "inhibition": "5.62% (inactive)"}
{"molecule": "CC1CCCCN1CC(=O)c1ccc2cc[nH]c2c1", "note": "(stereo not given)", "inhibition": "-0.31% (inactive)"}
{"molecule": "Cc1ccc(CC2S/C(=C(/C#N)C(=O)NCc3ccco3)N(c3ccccc3)C2=O)cc1", "note": "(stereo not given)", "inhibition": "-3.66% (inactive)"}
{"molecule": "Cc1ccc(S(=O)(=O)NC(=NC2CCCCC2)c2ccccc2)cc1", "inhibition": "5.09% (inactive)"}
{"molecule": "COc1cc([N+](=O)[O-])cc(/C=N/NC(=O)CSc2nnc(-c3ccccc3)n2C)c1O", "inhibition": "-13.2% (inactive)"}
{"molecule": "O=[N+]([O-])c1cccc(/C=N/Nc2ccccn2)c1", "inhibition": "8.41% (inactive)"}
{"molecule": "O=[N+]([O-])c1ccc(/C=N/Nc2ccccn2)cc1", "inhibition": "-0.36% (inactive)"}
{"molecule": "COc1ccc(O)c(/C=N/Nc2nc3ccccc3[nH]2)c1", "inhibition": "7.61% (inactive)"}
{"molecule": "COc1cc([N+](=O)[O-])cc(/C=N/NC(=O)Cn2nccc2C)c1O", "inhibition": "14.4% (inactive)"}
{"molecule": "CC(=O)Nc1nonc1NC(=O)CSc1ccccn1", "inhibition": "2.24% (inactive)"}
{"molecule": "CCN(CC)c1ccc(/C=N/Nc2nc3ccccc3[nH]2)c(O)c1", "inhibition": "13.9% (inactive)"}
{"molecule": "Cc1nonc1NC(=O)CSc1ccccn1", "inhibition": "6.57% (inactive)"}
{"molecule": "COc1cccc(N2CCN(C(=O)C3CCN(S(=O)(=O)c4ccc5c(c4)oc(=O)n5C)CC3)CC2)c1", "inhibition": "8.62% (inactive)"}
{"molecule": "Cc1ccc(C)c(-c2csc(-c3cccnc3)n2)c1", "inhibition": "1.2% (inactive)"}
{"molecule": "COc1ccc(-c2cc(-c3ccc(O)cc3)nc(N)c2C#N)cc1", "inhibition": "-1.2% (inactive)"}
{"molecule": "N#C/C(=C\\c1ccccc1Cl)C(=O)Nc1ccccn1", "inhibition": "2.25% (inactive)"}
{"molecule": "COC(=O)COc1ccc(C(C2C(=O)CC(C)(C)CC2=O)C2C(=O)CC(C)(C)CC2=O)cc1", "inhibition": "-2.61% (inactive)"}
{"molecule": "NC(=S)NNC(=O)c1cccc(Br)c1", "inhibition": "-6.69% (inactive)"}
{"molecule": "Cc1ccc(-n2nc(C)c(C(C)(O)C(F)(F)F)c2N)cc1", "note": "(stereo not given)", "inhibition": "9.79% (inactive)"}
{"molecule": "O=C(NC(Cc1ccccc1)C(=O)O)/C(=C\\c1ccccc1)NC(=O)c1ccc(Br)o1", "note": "(stereo not given)", "inhibition": "-5.27% (inactive)"}
{"molecule": "COc1cccc(NC(=O)c2ccc(NC(=O)C(C)C)cc2)c1", "inhibition": "-3.48% (inactive)"}
{"molecule": "Cc1ccc(N2N=C(c3ccc(F)cc3)CC2c2ccco2)cc1", "note": "(stereo not given)", "inhibition": "-33.1% (inactive)"}
{"molecule": "CC1CN(C(=O)COC(=O)c2ccc(N(C)C)cc2)CC(C)O1", "note": "(stereo not given)", "inhibition": "1.66% (inactive)"}
{"molecule": "COc1ccc(CC(=O)OCC(=O)N(C)C2CCS(=O)(=O)C2)cc1OC", "note": "(stereo not given)", "inhibition": "-0.6% (inactive)"}
{"molecule": "O=C(CSc1ccccn1)N/N=C/c1cccc([N+](=O)[O-])c1", "inhibition": "1.33% (inactive)"}
{"molecule": "O=C(CSc1nc2ccccc2s1)NCc1cc([N+](=O)[O-])ccc1O", "inhibition": "-40.6% (inactive)"}
{"molecule": "Cc1ccnn1CC(=O)N/N=C/c1c[nH]c2ccccc12", "inhibition": "2.22% (inactive)"}
{"molecule": "O=C(CSc1ccccn1)N/N=C/c1ccccc1[N+](=O)[O-]", "inhibition": "-6.71% (inactive)"}
{"molecule": "O=C(CSc1nc2ccccc2s1)N/N=C/c1ccccc1C(=O)O", "inhibition": "10.8% (inactive)"}
{"molecule": "Cc1nn(C)cc1/C=N/NC(=O)CSc1ccccn1", "inhibition": "3.55% (inactive)"}
{"molecule": "COc1ccc(NC(=O)CN2C(=O)c3cccc4cccc2c34)cc1OC", "inhibition": "-7.56% (inactive)"}
{"molecule": "O=C(Cn1cc(C(F)(F)F)cc(Cl)c1=O)NCc1ccc(Cl)cc1", "inhibition": "-1.19% (inactive)"}
{"molecule": "CCCCOC(=O)c1ccc(-c2ccc(/C=N/NC(=S)NCC)o2)cc1", "inhibition": "-7.32% (inactive)"}
{"molecule": "O=[N+]([O-])c1ccc(/C([O-])=C(/C(=S)NCc2ccco2)[n+]2ccccc2)cc1", "inhibition": "13.8% (inactive)"}
{"molecule": "O=C(NC1CCN(Cc2ccccc2)CC1)C1CCN(S(=O)(=O)c2ccccc2)CC1", "inhibition": "5.66% (inactive)"}
{"molecule": "Clc1ccc(-c2csc(N3CCc4ccccc4C3)n2)cc1", "inhibition": "5.55% (inactive)"}
{"molecule": "CC(C)CN=CC1=C(O)c2ccccc2C1=O", "inhibition": "5.42% (inactive)"}
{"molecule": "CC(C)(C)CN1CCN(Cc2cc3ccccc3[nH]2)CC1CCO", "note": "(stereo not given)", "inhibition": "2.46% (inactive)"}
{"molecule": "Cc1cc(C)n(C(=O)Cn2nc([N+](=O)[O-])cc2C)n1", "inhibition": "-5.88% (inactive)"}
{"molecule": "O=C1CSC(c2cccc([N+](=O)[O-])c2)N1c1ccccc1", "note": "(stereo not given)", "inhibition": "0.65% (inactive)"}
{"molecule": "Clc1ccccc1OCCCCN1CCCCC1", "inhibition": "-2.94% (inactive)"}
{"molecule": "CN1CCCC(CC2Oc3ccccc3Sc3ccccc32)C1", "note": "(stereo not given)", "inhibition": "11.3% (inactive)"}
{"molecule": "OCCC1CN(Cc2cccc3c2OCO3)CCN1C1CCCCC1", "note": "(stereo not given)", "inhibition": "-4.26% (inactive)"}
{"molecule": "Cc1ccc(S(=O)(=O)N(C)C(=O)NC(=O)NS(=O)(=O)c2ccccc2)cc1", "inhibition": "-5.97% (inactive)"}
{"molecule": "CCC(=O)/C=C1\\Sc2ccc(OC)cc2N1CCO", "inhibition": "-12.9% (inactive)"}
{"molecule": "CCC(/C=C1\\Sc2ccc(OC)cc2N1CC)=C\\c1sc2ccc(OC)cc2[n+]1CCCS(=O)(=O)[O-]", "inhibition": "-7.82% (inactive)"}
{"molecule": "COc1ccc(/C=N/Nc2nc(C)cc(-c3ccccc3)n2)cc1OC", "inhibition": "-1.16% (inactive)"}
{"molecule": "COc1ccc(-c2ccc(=O)n(Cc3cccc(Cl)c3)n2)cc1", "inhibition": "-10.8% (inactive)"}
{"molecule": "Cc1cc(C)nc(/N=C(\\N)Nc2cc([N+](=O)[O-])ccc2C)n1", "inhibition": "-1.74% (inactive)"}
{"molecule": "COc1ccc(C)cc1N/C(N)=N/c1nc(C)cc(C)n1", "inhibition": "-5.2% (inactive)"}
{"molecule": "Cc1ccc(N/C(N)=N/c2nc(C)cc(C)n2)cc1", "inhibition": "-9.13% (inactive)"}
{"molecule": "CCC(=O)Nc1ccc(N/C(N)=N/c2nc(C)cc(C)n2)cc1", "inhibition": "-8.68% (inactive)"}
{"molecule": "O=C(NCCF)C1Nc2ccc(OC(F)(F)F)cc2C2C=CCC12", "note": "(stereo not given)", "inhibition": "9.88% (inactive)"}
{"molecule": "C=CCN(C(=O)c1csnn1)C(C(=O)NCc1ccccc1)c1c(F)cccc1Cl", "note": "(stereo not given)", "inhibition": "-1.14% (inactive)"}
{"molecule": "CN(CC(=O)N1CCN(c2cccc(Cl)c2)CC1)S(=O)(=O)c1cccs1", "inhibition": "2.82% (inactive)"}
{"molecule": "CCOC(=O)C(C)NC(=O)CCc1nnc2ccc(N3CCCCC3)nn12", "note": "(stereo not given)", "inhibition": "1.43% (inactive)"}
{"molecule": "CC(=O)c1c(C)[nH]c(C(=O)N2CCN(c3ccccn3)CC2)c1C", "inhibition": "2.98% (inactive)"}
{"molecule": "Nc1nnc(SCC(=O)OCC(=O)c2ccccc2Br)s1", "inhibition": "1.19% (inactive)"}
{"molecule": "C#CCOCCOCCOCCNc1nc(N2CCN(C(=O)Cn3cc(CCCN=C(N)N)nn3)CC2)nc(N2CCN(C(=O)[C@H]([C@@H](C)CC)n3cc(CCCCN)nn3)CC2)n1", "inhibition": "-18% (inactive)"}
{"molecule": "C#CCOCCOCCOCCNc1nc(N2CCN(C(=O)CCCCCCCCCCNC(=O)Cn3cc(C[C@@H](C)O)nn3)CC2)nc(N2CCN(C(=O)CCCCCCCCCCNC(=O)[C@@H](CCC(=O)O)n3cc(CCCCCN)nn3)CC2)n1", "inhibition": "-25.1% (inactive)"}
{"molecule": "C#CCOCCOCCOCCNc1nc(N2CCN(C(=O)CCCCCCCCCCNC(=O)[C@H](CCC(=O)O)n3cc(CCCCCN)nn3)CC2)nc(N2CCN(C(=O)CCCCCCCCCCNC(=O)[C@@H]([C@H](C)O)n3cc(C)nn3)CC2)n1", "inhibition": "-1.84% (inactive)"}
{"molecule": "C#CCOCCOCCOCCNc1nc(N2CCN(C(=O)CCCCCCCCCCNC(=O)Cn3cc(C[C@@H](C)O)nn3)CC2)nc(N2CCN(C(=O)CCCCCCCCCCNC(=O)[C@@H]([C@H](C)O)n3cc(C)nn3)CC2)n1", "inhibition": "-25.3% (inactive)"}
{"molecule": "C#CCOCCOCCOCCNc1nc(N2CCOCC2)nc(N2CCN(C(=O)CCCCCCCCCCNC(=O)[C@@H]([C@H](C)CC)n3cc(CCCCCN)nn3)CC2)n1", "inhibition": "2.64% (inactive)"}
{"molecule": "C#CCOCCOCCOCCNc1nc(N2CCN(C(=O)CCCCCCCCCCNC(=O)Cn3cc(CCCCCN)nn3)CC2)nc(N2CCN(C(=O)CCCCCCCCCCNC(=O)[C@H](CO)n3cc(CCCCCN)nn3)CC2)n1", "inhibition": "16.5% (inactive)"}
{"molecule": "C#CCOCCOCCOCCNc1nc(N2CCN(C(=O)CCCCCCCCCCNC(=O)Cn3cc(CCCCCN)nn3)CC2)nc(N2CCN(C(=O)CCCCCCCCCCNC(=O)Cn3cc(C[C@@H](C)O)nn3)CC2)n1", "inhibition": "-2.3% (inactive)"}
{"molecule": "C#CCOCCOCCOCCNc1nc(N2CCN(C(=O)Cn3cc(CCCCN)nn3)CC2)nc(N2CCN(C(=O)[C@H]([C@@H](C)CC)n3cc(CCCN=C(N)N)nn3)CC2)n1", "inhibition": "5.45% (inactive)"}
{"molecule": "CN(CC(=O)NCc1ccncc1)S(=O)(=O)c1ccc(F)cc1", "inhibition": "9.34% (inactive)"}
{"molecule": "COc1cc(C(=O)NCC(=O)N/N=C(\\C)Cc2ccccc2)cc(OC)c1OC", "inhibition": "8.05% (inactive)"}
{"molecule": "Cc1cccc(CC(C)NC(=O)c2cc(COc3ccc(C)c(C)c3)on2)n1", "note": "(stereo not given)", "inhibition": "-0.63% (inactive)"}
{"molecule": "CCN(CC(=O)N1CCC(C(N)=O)CC1)S(=O)(=O)c1ccc(Cl)cc1", "inhibition": "-8.55% (inactive)"}
{"molecule": "Cc1ccc(-c2noc(CSc3nnc(CCc4ccccc4)n3-c3ccccc3)n2)cc1", "inhibition": "-7.22% (inactive)"}
{"molecule": "CCCCc1ccc(NC(=O)Nc2c(C)n(C)n(-c3ccccc3)c2=O)cc1", "inhibition": "-5.72% (inactive)"}
{"molecule": "O=C(NNC(=O)C1C2C=CC(C2)C1C(=O)O)c1cc(Cl)ccc1O", "note": "(stereo not given)", "inhibition": "-4.67% (inactive)"}
{"molecule": "COc1ccc(C2NCCc3c2[nH]c2ccccc32)cc1CSc1nc2ccccc2s1", "note": "(stereo not given)", "inhibition": "-3.05% (inactive)"}
{"molecule": "COc1cc(C2NCCc3c2[nH]c2ccccc32)ccc1OC(C)C", "note": "(stereo not given)", "inhibition": "-4.21% (inactive)"}
{"molecule": "CC(=O)N1CCN(S(=O)(=O)c2cccc(C(=O)NNC(=O)COc3ccc(Cl)cc3C)c2)CC1", "inhibition": "3.91% (inactive)"}
{"molecule": "COc1ccc(Cn2c(O)c(/C=N/NC(=O)c3ccccc3O)c(=O)[nH]c2=O)cc1", "inhibition": "-3.02% (inactive)"}
{"molecule": "Cc1ccccc1NC(=S)NCC(c1cccnc1)N(C)C", "note": "(stereo not given)", "inhibition": "4.06% (inactive)"}
{"molecule": "COc1ccccc1CN1CCc2c([nH]c3ccccc23)C1", "inhibition": "3.76% (inactive)"}
{"molecule": "CSc1ccc(CN2CCc3c([nH]c4ccccc34)C2)cc1", "inhibition": "2.22% (inactive)"}
{"molecule": "Clc1cccc(CN2CCc3c([nH]c4ccccc34)C2)c1", "inhibition": "1.94% (inactive)"}
{"molecule": "Cc1cccc(CN2CCc3c([nH]c4ccccc34)C2)c1", "inhibition": "8.05% (inactive)"}
